# Assay results reported in article PMC7862700, “An all-to-all approach to the identification of sequence-specific readers for epigenetic DNA modifications on cytosine”.
# Tests used:
# Assay in all cases: DAPPL (digital affinity profiling via proximity ligation, sequencing); 10 mM Tris-HCl pH 7.5, 50 mM NaCl, 1 mM DTT, 4% glycerol, room temperature, 30 min; GST-TFs on glutathione beads, 16-mer random dsDNA library, 0.1% formaldehyde crosslink after washing; high values mean tight binding
# FLI1 = molecular target: T1, FLI1 (Homo sapiens, UniProt Q01543 1-452); settings: protein: recombinant; tags: N-terminal GST; dsDNA, one strand shown
# T1 sequence: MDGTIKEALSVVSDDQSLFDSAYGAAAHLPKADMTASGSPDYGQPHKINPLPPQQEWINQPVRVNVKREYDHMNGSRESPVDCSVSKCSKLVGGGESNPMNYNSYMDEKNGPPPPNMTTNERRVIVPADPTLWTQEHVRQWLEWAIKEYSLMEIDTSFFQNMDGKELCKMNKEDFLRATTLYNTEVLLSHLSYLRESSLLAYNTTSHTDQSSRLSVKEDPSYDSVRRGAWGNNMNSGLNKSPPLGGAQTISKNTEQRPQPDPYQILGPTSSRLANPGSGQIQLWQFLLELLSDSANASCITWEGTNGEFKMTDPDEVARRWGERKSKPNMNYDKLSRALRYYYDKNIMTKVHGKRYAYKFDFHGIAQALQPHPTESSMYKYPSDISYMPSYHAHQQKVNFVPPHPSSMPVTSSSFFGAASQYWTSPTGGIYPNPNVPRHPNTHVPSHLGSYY
# In short: (§1)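 A tag-only sample was pooled with DNA-barcoded human transcription factors that had been expressed in yeast as GST fusions and captured on glutathione beads. The pools were incubated for 30 min at room temperature with 200 nmole of a random double-stranded 16-mer DNA library in Tris/NaCl/DTT/glycerol buffer, then washed, crosslinked with 0.1% formaldehyde, proximity-ligated (BsaI/T4 ligase, 1 h, 37 °C), PCR-amplified and sequenced on an Illumina NextSeq500. Binding signal is each hexamer's read frequency for a factor divided by its frequency for the tag-only sample.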
# ELK1 = molecular target: T2, ELK1 (Homo sapiens, UniProt P19419 1-428); settings: protein: recombinant; tags: N-terminal GST; dsDNA, one strand shown
# T2 sequence: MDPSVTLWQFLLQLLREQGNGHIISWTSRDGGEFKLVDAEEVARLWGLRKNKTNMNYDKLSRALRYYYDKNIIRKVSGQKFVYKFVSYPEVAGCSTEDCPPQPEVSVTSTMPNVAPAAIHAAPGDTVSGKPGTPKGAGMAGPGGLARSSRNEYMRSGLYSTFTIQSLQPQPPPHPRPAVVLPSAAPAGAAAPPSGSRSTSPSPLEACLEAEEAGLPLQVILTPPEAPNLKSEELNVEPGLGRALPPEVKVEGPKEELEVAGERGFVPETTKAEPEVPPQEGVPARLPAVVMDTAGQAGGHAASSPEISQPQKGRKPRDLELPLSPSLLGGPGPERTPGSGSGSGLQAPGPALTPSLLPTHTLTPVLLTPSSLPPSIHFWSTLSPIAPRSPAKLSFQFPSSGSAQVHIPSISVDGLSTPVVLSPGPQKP
# In short: as §1
# GABPA = molecular target: T3, GABPA (Homo sapiens, UniProt Q06546 1-454); settings: protein: recombinant; tags: N-terminal GST; dsDNA, one strand shown
# T3 sequence: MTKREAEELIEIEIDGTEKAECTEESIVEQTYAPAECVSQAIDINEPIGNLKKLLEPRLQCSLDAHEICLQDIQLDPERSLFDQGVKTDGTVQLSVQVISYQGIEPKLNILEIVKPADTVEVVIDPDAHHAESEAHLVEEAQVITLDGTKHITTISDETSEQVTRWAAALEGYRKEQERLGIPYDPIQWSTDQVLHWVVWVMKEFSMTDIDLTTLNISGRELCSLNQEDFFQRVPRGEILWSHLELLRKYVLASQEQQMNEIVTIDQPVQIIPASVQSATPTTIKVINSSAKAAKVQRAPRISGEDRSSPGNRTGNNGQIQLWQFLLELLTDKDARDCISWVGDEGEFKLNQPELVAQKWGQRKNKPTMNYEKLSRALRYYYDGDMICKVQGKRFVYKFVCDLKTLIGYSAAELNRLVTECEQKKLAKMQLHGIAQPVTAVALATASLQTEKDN
# In short: as §1
# ERG = molecular target: T4, ERG (Homo sapiens, UniProt P11308 1-479); settings: protein: recombinant; tags: N-terminal GST; dsDNA, one strand shown
# T4 sequence: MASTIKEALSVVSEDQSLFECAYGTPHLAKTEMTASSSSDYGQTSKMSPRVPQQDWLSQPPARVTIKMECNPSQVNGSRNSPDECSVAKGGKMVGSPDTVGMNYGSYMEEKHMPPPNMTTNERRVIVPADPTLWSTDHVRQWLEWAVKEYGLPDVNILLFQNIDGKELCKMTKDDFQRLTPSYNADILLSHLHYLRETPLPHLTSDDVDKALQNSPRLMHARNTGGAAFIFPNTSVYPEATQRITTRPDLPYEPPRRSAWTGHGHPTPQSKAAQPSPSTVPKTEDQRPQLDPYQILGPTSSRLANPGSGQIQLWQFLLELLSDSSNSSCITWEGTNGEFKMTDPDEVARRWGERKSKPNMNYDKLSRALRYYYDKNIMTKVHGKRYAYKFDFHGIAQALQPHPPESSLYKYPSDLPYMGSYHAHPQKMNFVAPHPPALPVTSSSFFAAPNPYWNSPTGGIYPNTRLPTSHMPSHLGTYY
# In short: as §1
# ELF1 = ELF1 (Homo sapiens, UniProt P32519 1-619); settings: protein: recombinant; tags: N-terminal GST; dsDNA, one strand shown
# In short: as §1
# EHF = molecular target: T5, EHF (Homo sapiens, UniProt Q9NZC4 1-300); settings: protein: recombinant; tags: N-terminal GST; dsDNA, one strand shown
# T5 sequence: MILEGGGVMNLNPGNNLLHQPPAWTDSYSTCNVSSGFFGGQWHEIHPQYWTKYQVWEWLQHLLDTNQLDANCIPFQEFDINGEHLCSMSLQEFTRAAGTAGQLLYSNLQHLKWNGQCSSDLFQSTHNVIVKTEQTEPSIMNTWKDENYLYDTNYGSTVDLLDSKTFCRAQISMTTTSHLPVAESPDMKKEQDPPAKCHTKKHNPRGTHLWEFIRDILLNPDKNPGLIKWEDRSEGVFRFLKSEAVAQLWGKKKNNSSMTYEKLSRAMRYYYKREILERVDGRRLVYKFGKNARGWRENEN
# In short: as §1
# SPI1 = SPI1 (Homo sapiens, UniProt P17947 1-270); settings: protein: recombinant; tags: N-terminal GST; dsDNA, one strand shown
# In short: as §1
# SPIB = SPIB (Homo sapiens, UniProt Q01892 1-262); settings: protein: recombinant; tags: N-terminal GST; dsDNA, one strand shown
# In short: as §1
# ELK3 = molecular target: T6, ELK3 (Homo sapiens, UniProt P41970 1-407); settings: protein: recombinant; tags: N-terminal GST; dsDNA, one strand shown
# T6 sequence: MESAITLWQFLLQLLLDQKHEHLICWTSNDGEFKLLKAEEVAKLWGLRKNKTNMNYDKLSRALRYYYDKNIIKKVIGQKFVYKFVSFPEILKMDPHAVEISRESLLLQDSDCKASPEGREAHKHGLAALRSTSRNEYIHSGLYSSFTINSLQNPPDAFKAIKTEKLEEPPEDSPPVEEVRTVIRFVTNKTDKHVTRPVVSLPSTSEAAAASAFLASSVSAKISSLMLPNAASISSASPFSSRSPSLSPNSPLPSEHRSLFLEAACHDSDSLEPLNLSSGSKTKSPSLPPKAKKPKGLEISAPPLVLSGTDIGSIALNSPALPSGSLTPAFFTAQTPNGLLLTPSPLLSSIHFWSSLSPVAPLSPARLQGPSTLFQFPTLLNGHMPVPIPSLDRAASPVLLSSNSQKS
# In short: as §1
# FEV = molecular target: T7, FEV (Homo sapiens, UniProt Q99581 1-238); settings: protein: recombinant; tags: N-terminal GST; dsDNA, one strand shown
# T7 sequence: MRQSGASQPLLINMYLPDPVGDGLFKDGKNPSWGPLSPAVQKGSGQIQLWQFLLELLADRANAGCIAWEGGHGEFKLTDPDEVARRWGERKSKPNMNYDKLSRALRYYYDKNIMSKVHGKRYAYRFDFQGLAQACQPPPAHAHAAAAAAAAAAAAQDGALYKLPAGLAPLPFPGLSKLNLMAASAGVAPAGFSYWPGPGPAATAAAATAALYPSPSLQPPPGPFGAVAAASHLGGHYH
# In short: as §1
# ETV5 = ETV5 (Homo sapiens, UniProt P41161 1-510); settings: protein: recombinant; tags: N-terminal GST; dsDNA, one strand shown
# In short: as §1
# HSF1 = HSF1 (Homo sapiens, UniProt Q00613 1-529); settings: protein: recombinant; tags: N-terminal GST; chain copies: 3; dsDNA, one strand shown
# In short: as §1
# SPIC = molecular target: T8, SPIC (Homo sapiens, UniProt Q8N5J4 1-248); settings: protein: recombinant; tags: N-terminal GST; dsDNA, one strand shown
# T8 sequence: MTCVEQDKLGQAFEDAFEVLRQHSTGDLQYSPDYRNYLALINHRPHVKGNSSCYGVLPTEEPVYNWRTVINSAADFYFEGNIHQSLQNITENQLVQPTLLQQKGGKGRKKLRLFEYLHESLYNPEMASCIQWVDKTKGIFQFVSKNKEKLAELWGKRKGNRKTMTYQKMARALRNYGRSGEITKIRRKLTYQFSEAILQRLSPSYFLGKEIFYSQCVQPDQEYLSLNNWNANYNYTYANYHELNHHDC
# In short: as §1
# ELF4 = ELF4 (Homo sapiens, UniProt Q99607 1-663); settings: protein: recombinant; tags: N-terminal GST; dsDNA, one strand shown
# In short: as §1
# ELK4 = molecular target: T9, ELK4 (Homo sapiens, UniProt P28324-2 1-405); settings: protein: recombinant; tags: N-terminal GST; dsDNA, one strand shown
# T9 sequence: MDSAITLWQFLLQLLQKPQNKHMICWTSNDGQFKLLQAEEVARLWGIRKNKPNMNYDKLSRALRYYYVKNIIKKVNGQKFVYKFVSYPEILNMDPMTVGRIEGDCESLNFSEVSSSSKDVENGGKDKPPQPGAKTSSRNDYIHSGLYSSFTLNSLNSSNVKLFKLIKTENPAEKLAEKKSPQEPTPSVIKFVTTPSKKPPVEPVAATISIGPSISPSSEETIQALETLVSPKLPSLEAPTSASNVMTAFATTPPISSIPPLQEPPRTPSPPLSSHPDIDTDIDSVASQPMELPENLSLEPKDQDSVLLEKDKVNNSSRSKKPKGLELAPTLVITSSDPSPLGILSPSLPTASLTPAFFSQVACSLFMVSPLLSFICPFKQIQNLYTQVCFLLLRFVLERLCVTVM
# In short: as §1
# ETV2 = molecular target: T10, ETV2 (Homo sapiens, UniProt O00321 1-342); settings: protein: recombinant; tags: N-terminal GST; dsDNA, one strand shown
# T10 sequence: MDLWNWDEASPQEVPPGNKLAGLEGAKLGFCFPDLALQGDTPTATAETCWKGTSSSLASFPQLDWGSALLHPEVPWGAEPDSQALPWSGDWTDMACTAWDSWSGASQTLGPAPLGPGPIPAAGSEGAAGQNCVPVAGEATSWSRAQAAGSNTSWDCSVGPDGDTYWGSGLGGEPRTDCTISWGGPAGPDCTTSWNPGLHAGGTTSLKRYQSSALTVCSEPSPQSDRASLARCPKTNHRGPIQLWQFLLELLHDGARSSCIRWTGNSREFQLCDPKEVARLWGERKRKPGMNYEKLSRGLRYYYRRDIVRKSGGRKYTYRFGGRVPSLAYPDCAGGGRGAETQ
# In short: as §1
# ELF3 = molecular target: T11, ELF3 (Homo sapiens, UniProt P78545 1-371); settings: protein: recombinant; tags: N-terminal GST; dsDNA, one strand shown
# T11 sequence: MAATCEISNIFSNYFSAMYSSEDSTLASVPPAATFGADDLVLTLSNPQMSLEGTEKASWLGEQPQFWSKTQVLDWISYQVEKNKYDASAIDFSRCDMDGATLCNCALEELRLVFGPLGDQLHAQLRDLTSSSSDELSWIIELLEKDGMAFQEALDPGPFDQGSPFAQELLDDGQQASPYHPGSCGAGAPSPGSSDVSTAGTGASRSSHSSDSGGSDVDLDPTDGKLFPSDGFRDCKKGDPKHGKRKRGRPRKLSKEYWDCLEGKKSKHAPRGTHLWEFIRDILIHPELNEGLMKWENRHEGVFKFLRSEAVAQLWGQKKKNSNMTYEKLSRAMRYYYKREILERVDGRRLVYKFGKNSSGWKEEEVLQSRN
# In short: as §1
# CRX = CRX (Homo sapiens, UniProt O43186 1-299); settings: protein: recombinant; tags: N-terminal GST; dsDNA, one strand shown
# In short: as §1
# ETV1 = ETV1 (Homo sapiens, UniProt P50549 1-477); settings: protein: recombinant; tags: N-terminal GST; dsDNA, one strand shown
# In short: as §1
# Sequence of SPIB (Q01892 whole entry): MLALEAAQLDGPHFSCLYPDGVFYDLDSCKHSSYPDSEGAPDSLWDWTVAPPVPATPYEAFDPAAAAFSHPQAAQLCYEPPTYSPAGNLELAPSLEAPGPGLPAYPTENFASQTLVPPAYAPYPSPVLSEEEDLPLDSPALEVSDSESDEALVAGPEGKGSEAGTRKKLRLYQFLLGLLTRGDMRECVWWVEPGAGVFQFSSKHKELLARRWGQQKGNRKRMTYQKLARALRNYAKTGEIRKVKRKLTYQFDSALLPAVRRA
# Sequence of CRX (O43186 whole entry): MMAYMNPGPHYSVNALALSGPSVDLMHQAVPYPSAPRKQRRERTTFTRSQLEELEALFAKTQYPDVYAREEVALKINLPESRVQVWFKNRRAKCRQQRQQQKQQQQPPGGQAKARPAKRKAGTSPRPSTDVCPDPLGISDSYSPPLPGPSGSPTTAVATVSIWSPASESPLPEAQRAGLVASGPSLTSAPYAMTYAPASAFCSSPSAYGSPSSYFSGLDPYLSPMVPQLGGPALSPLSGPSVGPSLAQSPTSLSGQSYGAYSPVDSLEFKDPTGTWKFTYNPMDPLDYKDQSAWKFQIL
# Sequence of ETV1 (P50549 whole entry): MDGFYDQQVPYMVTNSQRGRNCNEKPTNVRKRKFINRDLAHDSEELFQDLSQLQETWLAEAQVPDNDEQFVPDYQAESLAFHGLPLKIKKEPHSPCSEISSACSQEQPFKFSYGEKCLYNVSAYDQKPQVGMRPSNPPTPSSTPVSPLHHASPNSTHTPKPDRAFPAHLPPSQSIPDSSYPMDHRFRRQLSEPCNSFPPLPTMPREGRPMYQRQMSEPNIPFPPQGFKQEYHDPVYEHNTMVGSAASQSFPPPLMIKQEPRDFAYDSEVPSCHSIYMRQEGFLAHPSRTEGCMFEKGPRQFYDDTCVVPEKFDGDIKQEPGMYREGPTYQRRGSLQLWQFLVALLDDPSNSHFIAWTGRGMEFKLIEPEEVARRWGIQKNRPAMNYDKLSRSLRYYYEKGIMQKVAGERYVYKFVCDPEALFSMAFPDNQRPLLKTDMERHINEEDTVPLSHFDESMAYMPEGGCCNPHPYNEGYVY
# Sequence of HSF1 (Q00613 whole entry): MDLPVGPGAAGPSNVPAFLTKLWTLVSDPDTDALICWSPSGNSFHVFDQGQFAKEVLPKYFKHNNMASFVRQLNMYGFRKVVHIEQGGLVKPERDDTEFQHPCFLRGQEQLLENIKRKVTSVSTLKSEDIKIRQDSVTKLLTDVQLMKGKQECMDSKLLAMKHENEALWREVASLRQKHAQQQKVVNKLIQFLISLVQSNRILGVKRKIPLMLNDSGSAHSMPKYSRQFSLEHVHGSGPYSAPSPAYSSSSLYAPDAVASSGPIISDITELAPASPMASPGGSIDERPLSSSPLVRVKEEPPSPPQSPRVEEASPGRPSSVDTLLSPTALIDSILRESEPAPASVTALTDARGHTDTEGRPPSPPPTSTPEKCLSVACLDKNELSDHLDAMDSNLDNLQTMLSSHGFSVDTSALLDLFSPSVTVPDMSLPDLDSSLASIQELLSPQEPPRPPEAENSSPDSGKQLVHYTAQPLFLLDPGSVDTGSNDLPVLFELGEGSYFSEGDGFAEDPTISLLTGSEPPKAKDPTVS
# Sequence of ELF4 (Q99607 whole entry): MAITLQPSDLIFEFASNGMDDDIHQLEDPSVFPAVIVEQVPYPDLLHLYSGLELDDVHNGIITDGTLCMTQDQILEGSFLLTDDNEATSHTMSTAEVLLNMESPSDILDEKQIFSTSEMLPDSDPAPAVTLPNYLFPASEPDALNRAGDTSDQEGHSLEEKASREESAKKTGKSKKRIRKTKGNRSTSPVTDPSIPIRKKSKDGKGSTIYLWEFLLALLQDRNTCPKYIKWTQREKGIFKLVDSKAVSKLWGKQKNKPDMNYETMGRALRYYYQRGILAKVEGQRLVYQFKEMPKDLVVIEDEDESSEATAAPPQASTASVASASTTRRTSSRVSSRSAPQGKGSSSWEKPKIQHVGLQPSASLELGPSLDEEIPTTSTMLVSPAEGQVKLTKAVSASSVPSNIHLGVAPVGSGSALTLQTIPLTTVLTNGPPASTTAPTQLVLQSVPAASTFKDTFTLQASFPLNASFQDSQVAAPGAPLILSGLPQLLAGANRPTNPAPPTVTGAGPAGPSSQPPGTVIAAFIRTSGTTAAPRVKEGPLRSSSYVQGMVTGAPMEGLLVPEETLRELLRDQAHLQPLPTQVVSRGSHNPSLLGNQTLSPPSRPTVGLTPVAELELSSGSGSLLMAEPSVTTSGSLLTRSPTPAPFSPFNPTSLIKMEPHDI
# Sequence of ETV5 (P41161 whole entry): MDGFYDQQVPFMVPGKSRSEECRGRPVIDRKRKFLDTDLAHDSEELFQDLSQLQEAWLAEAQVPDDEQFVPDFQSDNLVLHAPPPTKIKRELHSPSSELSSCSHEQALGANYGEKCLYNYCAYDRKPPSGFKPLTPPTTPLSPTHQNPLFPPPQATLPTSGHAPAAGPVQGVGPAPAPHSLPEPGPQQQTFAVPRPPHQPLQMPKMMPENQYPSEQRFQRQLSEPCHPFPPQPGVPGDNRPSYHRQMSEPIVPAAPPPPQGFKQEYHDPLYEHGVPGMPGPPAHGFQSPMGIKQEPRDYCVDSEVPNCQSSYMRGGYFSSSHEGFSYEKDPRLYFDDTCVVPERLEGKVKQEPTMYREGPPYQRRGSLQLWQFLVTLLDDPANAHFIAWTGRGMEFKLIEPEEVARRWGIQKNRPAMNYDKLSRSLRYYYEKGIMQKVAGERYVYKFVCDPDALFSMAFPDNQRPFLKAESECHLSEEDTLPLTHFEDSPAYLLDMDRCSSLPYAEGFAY
# Sequence of ELF1 (P32519 whole entry): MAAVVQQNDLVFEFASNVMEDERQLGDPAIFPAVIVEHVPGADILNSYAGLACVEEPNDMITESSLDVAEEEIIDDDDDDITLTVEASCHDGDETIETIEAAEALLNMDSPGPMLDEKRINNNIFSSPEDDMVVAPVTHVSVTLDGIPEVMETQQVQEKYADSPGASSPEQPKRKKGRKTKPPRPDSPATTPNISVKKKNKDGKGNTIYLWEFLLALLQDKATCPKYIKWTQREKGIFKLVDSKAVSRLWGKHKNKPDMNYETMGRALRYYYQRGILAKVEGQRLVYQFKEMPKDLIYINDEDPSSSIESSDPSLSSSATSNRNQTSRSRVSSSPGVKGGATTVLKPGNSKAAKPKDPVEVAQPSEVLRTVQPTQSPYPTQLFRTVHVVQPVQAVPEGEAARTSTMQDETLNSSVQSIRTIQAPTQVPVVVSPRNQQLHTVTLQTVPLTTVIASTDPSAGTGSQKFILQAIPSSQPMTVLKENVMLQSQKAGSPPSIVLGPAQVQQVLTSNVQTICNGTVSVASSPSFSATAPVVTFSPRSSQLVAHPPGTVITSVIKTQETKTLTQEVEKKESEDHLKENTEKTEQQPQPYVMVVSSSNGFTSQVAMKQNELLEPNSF
sequence,measurement,setting,value
CCTTCG,binding signal,FLI1,"1.31 fold enrichment (6-mer frequency, TF over GST control)"
same,binding signal,ELK1,"1.33 fold enrichment (6-mer frequency, TF over GST control)"
same,binding signal,GABPA,"1.35 fold enrichment (6-mer frequency, TF over GST control)"
same,binding signal,ERG,"1.3 fold enrichment (6-mer frequency, TF over GST control)"
same,binding signal,ELF1,"1.33 fold enrichment (6-mer frequency, TF over GST control)"
same,binding signal,EHF,"1.19 fold enrichment (6-mer frequency, TF over GST control)"
same,binding signal,SPI1,"1.32 fold enrichment (6-mer frequency, TF over GST control)"
same,binding signal,SPIB,"1.41 fold enrichment (6-mer frequency, TF over GST control)"
same,binding signal,ELK3,"1.65 fold enrichment (6-mer frequency, TF over GST control)"
same,binding signal,FEV,"1.38 fold enrichment (6-mer frequency, TF over GST control)"
same,binding signal,ETV5,"1.3 fold enrichment (6-mer frequency, TF over GST control)"
same,binding signal,HSF1,"1.88 fold enrichment (6-mer frequency, TF over GST control)"
same,binding signal,SPIC,"1.31 fold enrichment (6-mer frequency, TF over GST control)"
same,binding signal,ELF4,"1.39 fold enrichment (6-mer frequency, TF over GST control)"
same,binding signal,ELK4,"1.34 fold enrichment (6-mer frequency, TF over GST control)"
same,binding signal,ETV2,"1.39 fold enrichment (6-mer frequency, TF over GST control)"
same,binding signal,ELF3,"1.28 fold enrichment (6-mer frequency, TF over GST control)"
same,binding signal,CRX,"1.28 fold enrichment (6-mer frequency, TF over GST control)"
same,binding signal,ETV1,"1.5 fold enrichment (6-mer frequency, TF over GST control)"
